In PubChem BioAssay (EPA / NIEHS) one finds outcome and AC50 data, which are given here for 20 compounds.

Values joined by “and” are separate entries in the source; they are usually repeats but may differ in a detail not shown here. Equal entries are not always repeated. Some compounds were tested as several samples or in several runs, with calls that do not always agree. Active and inactive are the calls of the source. How the source made its calls, unless noted: active means hit-call score of the fitted dose curve at least 0.9, where 1 is the maximum; inactive means score below 0.9.

Tested on in one test: not listed separately
Briefly: CCTE_Shafer_MEA_dev_network_spike_peak: CCTE's Neural Network Formation Assay for Mean Number of Electrodes in Network Spike, Shafer Lab (AID 2284049).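 On AC50: fitted for loss of signal meaning fewer electrodes in network spikes than DMSO.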 The procedure, abridged:
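Network-spike peak electrode count from recordings on days 5, 7, 9 and 12 was combined as trapezoidal area under the curve. Rat cortical cultures were treated continuously from plating, with compound renewed at each feed (DIV 5, 9); fits versus DMSO.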
Turning to `CSC(=O)c1cccc2nnsc12`, the compound was called inactive.
As a reminder, the AC50 is the midpoint of the concentration-response curve, whichever way the signal moves. `S=C(S)NCCNC(=S)S.[Mn+2].[S-]C([S-])=NCCN=C([S-])[S-].[Zn+2]`: the AC50 is 7.52 µM (active) and the call was inactive.
On to `Cc1nn(C)c(Oc2ccccc2)c1C=NOCc1ccc(C(=O)OC(C)(C)C)cc1`, for which the AC50 was 0.00317 µM (active).
Regarding `C#CCOC(=O)[C@@H](C)Oc1ccc(Oc2ncc(Cl)cc2F)cc1`, the compound was classed as inactive.
Still for that read-out and setting: the result for `O=C(O)c1ccccc1` reads “inactive”.
Regarding `Oc1ccc(C(c2ccc(O)cc2)C(Cl)(Cl)Cl)cc1`, the AC50 was 12.9 µM (active).
In the case of `CCN(CC)C(=O)c1cccc(C)c1`, the compound was called inactive.
Same read-out and setting: the result for `S=C([S-])NCCNC(=S)[S-].[Mn+2]` reads “inactive”.
Still for that read-out and setting: the entry for `COCCO` is “inactive”; for `OB(O)O` it is “inactive”.
Turning to `CC1(C)C(C=C(Cl)Cl)C1C(=O)OCc1cccc(Oc2ccccc2)c1` (stereo unspecified), the AC50 was 23.2 µM (active) and 9.11 µM (active).
As for `CCCCC(CC)CN1C(=O)C2C3C=CC(C3)C2C1=O` (stereo unspecified), the compound was classed as inactive.
In the case of `CCCCOCCOCCOCc1cc2c(cc1CCC)OCO2`, the AC50 was 16.9 µM (active).
Regarding `CCCN(CCC)C(=O)SCC`, the call was inactive.
For `CC(C)(c1ccc(O)cc1)c1ccc(O)cc1`, the AC50 is 20.8 µM (active) and the result was inactive.

In a further test the test system is DIO2 (gene 1734). Briefly: CCTE_GLTED_hDIO2: CCTE's human Deiodinase 2 (DIO2) Inhibition Assay, Great Lakes Toxicology and Ecology Division (GLTED) Lab (AID 2284050; active means hit-call score of the fitted dose curve at least 0.9, where 1 is the maximum). Put shortly:
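Readout: absorbance from Sandell-Kolthoff detection of free iodide released by human DIO2 during a 3 h incubation with chemical. Cell-free format, n=3; activity fitted relative to DMSO negative control.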
With `S=C(S)NCCNC(=S)S.[Mn+2].[S-]C([S-])=NCCN=C([S-])[S-].[Zn+2]`, the AC50 was 50 µM (active).
As for `CCCN(CCC)c1c([N+](=O)[O-])cc(C(F)(F)F)c(N)c1[N+](=O)[O-]`, the AC50 is 20 µM (active).
For `Oc1ccc(C(c2ccc(O)cc2)C(Cl)(Cl)Cl)cc1`, the AC50 is 100 µM (active).
As to `CC(=O)S[C@@H]1CC2=CC(=O)CC[C@]2(C)[C@H]2CC[C@@]3(C)[C@@H](CC[C@@]34CCC(=O)O4)[C@H]12`, the AC50 is 26.1 µM (active).
The same measure, in the same setting: the result for `CC(C)CCCCCCc1ccc(O)cc1` reads 93.1 µM (active); that for `CCOC(=O)C(C)Oc1ccc(Oc2nc3ccc(Cl)cc3o2)cc1` (stereo unspecified), 44.6 µM (active); that for `CCCCCOC(=O)COc1cc(N2C(=O)C3=C(CCCC3)C2=O)c(F)cc1Cl`, 59.5 µM (active).

Tested on in a further test: not listed separately
The experiment in a line: CCTE_Shafer_MEA_dev_spike_duration_mean: CCTE's Neural Network Formation Assay for Mean Spike Duration, Shafer Lab (AID 2284051).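 On AC50: potency for a decrease in mean network spike duration versus DMSO.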 The procedure, abridged: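 Spontaneous activity was recorded on days 5, 7, 9 and 12 from rat cortical cultures grown on microelectrode arrays and dosed continuously from day 0, with media and compound renewed after the DIV 5 and 9 recordings. Network-spike duration was collapsed by area under the curve.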
Turning to `CSC(=O)c1cccc2nnsc12`, the call was inactive.
For the compound `S=C(S)NCCNC(=S)S.[Mn+2].[S-]C([S-])=NCCN=C([S-])[S-].[Zn+2]`, the AC50 was 2.42 µM (active) and the call was inactive.
Regarding `Cc1nn(C)c(Oc2ccccc2)c1C=NOCc1ccc(C(=O)OC(C)(C)C)cc1`, the AC50 is 0.00141 µM (active).
On to `C#CCOC(=O)[C@@H](C)Oc1ccc(Oc2ncc(Cl)cc2F)cc1`, for which the result was inactive.
On the same count and under the same terms, the entry for `O=C(O)c1ccccc1` is “inactive”.
For `Oc1ccc(C(c2ccc(O)cc2)C(Cl)(Cl)Cl)cc1`, the concentration at half-maximal activity (AC50) was 4.75 µM (active).
With `CCN(CC)C(=O)c1cccc(C)c1`, the call was inactive.
On the same count and under the same terms, the result for `S=C([S-])NCCNC(=S)[S-].[Mn+2]` reads “inactive”; that for `COCCO`, “inactive”.
On the same count and under the same terms, the result for `OB(O)O` reads “inactive”.
As to `CC1(C)C(C=C(Cl)Cl)C1C(=O)OCc1cccc(Oc2ccccc2)c1` (stereo unspecified), the AC50 was 21.3 µM (active) and 10.1 µM (active).
As to `CCCCC(CC)CN1C(=O)C2C3C=CC(C3)C2C1=O` (stereo unspecified), the result was inactive.
Still for that read-out and setting: the result for `CCCCOCCOCCOCc1cc2c(cc1CCC)OCO2` reads “inactive”.
`CCCN(CCC)C(=O)SCC`: the outcome was inactive.
Consider `CC(C)(c1ccc(O)cc1)c1ccc(O)cc1`, for which the half-maximal activity concentration (AC50) was 15 µM (active) and the result was inactive.
